Results taken from the supplement of paper PMC8728848.
The sample as a whole holds a higher share of the strongest signals than the screen did.

Key:
Experiment in all cases: glycan array binding signal (z-score within array); higher = stronger binding
Details in all cases: glycan notation: IUPAC condensed, linker removed
[1] = molecular target: Fuc(a1-2)Gal(b1-4)GlcNAc(b1-2)Man(a1-3)[Fuc(a1-2)Gal(b1-4)GlcNAc(b1-2)Man(a1-6)]Man(b1-4)GlcNAc(b1-4)[Fuc(a1-6)]GlcNAc
Summary of the method: (§1)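 Glycan array data came from 3228 arrays in the Consortium for Functional Glycomics database, and only arrays with an available protein sequence were kept. Glycan names were put into IUPAC-condensed notation, and columns mapping to the same glycan were averaged. The binding signal is a within-array Z-score, averaged across arrays of one protein sequence run at different concentrations or buffers and across linkers. A negative Z-score can be read as non-binding.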

[2] = molecular target: Fuc(a1-2)[Gal(a1-3)]Gal(b1-3)GalNAc
Summary of the method: as §1

[3] = molecular target: Fuc(a1-2)[Gal(a1-3)]Gal(b1-4)GlcNAc(b1-2)Man
Summary of the method: as §1

[4] = molecular target: Fuc(a1-2)[GalNAc(a1-3)]Gal(b1-3)GalNAc(a1-3)[Fuc(a1-2)]Gal(b1-4)GlcNAc
Summary of the method: as §1

[5] = molecular target: Fuc(a1-2)[GalNAc(a1-3)]Gal(b1-4)GlcNAc
Summary of the method: as §1

[6] = molecular target: Fuc(a1-2)[GalNAc(a1-3)]Gal(b1-4)GlcNAc(b1-2)Man
Summary of the method: as §1

[7] = molecular target: Fuc(a1-2)[GalNAc(a1-3)]Gal(b1-4)GlcNAc(b1-2)Man(a1-3)[Fuc(a1-2)[GalNAc(a1-3)]Gal(b1-4)GlcNAc(b1-2)Man(a1-6)]Man(b1-4)GlcNAc(b1-4)GlcNAc
Summary of the method: as §1

[8] = molecular target: Fuc(a1-2)[GalNAc(a1-3)]Gal(b1-4)GlcNAc(b1-3)Gal(b1-4)GlcNAc
Summary of the method: as §1

[9] = molecular target: Fuc(a1-2)[GalNAc(a1-3)]Gal(b1-4)GlcNAc(b1-3)Gal(b1-4)GlcNAc(b1-3)Gal(b1-4)GlcNAc
Summary of the method: as §1

[10] = molecular target: Fuc(a1-3)[Gal(b1-4)]GlcNAc
Summary of the method: as §1

Gal(a1-3)Gal = molecular target: Gal(a1-3)Gal
Summary of the method: as §1

[11] = molecular target: Gal(a1-3)Gal(b1-3)[Fuc(a1-4)]GlcNAc(b1-2)Man(a1-3)[Gal(a1-3)Gal(b1-3)[Fuc(a1-4)]GlcNAc(b1-2)Man(a1-6)]Man(b1-4)GlcNAc(b1-4)GlcNAc
Summary of the method: as §1

Gal(a1-3)Gal(b1-4)GlcNAc = molecular target: Gal(a1-3)Gal(b1-4)GlcNAc
Summary of the method: as §1

[12] = molecular target: Gal(a1-3)Gal(b1-4)GlcNAc(b1-3)GalNAc
Summary of the method: as §1

[13] = molecular target: Gal(a1-4)Gal(b1-3)GlcNAc(b1-2)Man(a1-3)[Gal(a1-4)Gal(b1-3)GlcNAc(b1-2)Man(a1-6)]Man(b1-4)GlcNAc(b1-4)GlcNAc
Summary of the method: as §1

Gal(a1-4)Gal(b1-4)Glc = molecular target: Gal(a1-4)Gal(b1-4)Glc
Summary of the method: as §1

[14] = molecular target: Gal(b1-3)GalNAc(b1-4)Gal(b1-4)Glc
Summary of the method: as §1

[15] = molecular target: Gal(b1-3)GlcNAc(a1-3)Gal(b1-4)GlcNAc
Summary of the method: as §1

[16] = molecular target: Gal(b1-3)GlcNAc(b1-3)Gal(b1-4)GlcNAc(b1-3)Gal(b1-4)GlcNAc(b1-2)[Gal(b1-3)GlcNAc(b1-3)Gal(b1-4)GlcNAc(b1-3)Gal(b1-4)GlcNAc(b1-6)]Man(a1-6)[Gal(b1-3)GlcNAc(b1-3)Gal(b1-4)GlcNAc(b1-3)Gal(b1-4)GlcNAc(b1-2)Man(a1-3)]Man(b1-4)GlcNAc(b1-4)[Fuc(a1-6)]GlcNAc
Summary of the method: as §1

[17] = molecular target: Gal(b1-3)GlcNAc(b1-6)[Gal(b1-3)]GalNAc
Summary of the method: as §1

Gal(b1-3)GlcNAc6S = molecular target: Gal(b1-3)GlcNAc6S
Summary of the method: as §1

[18] = molecular target: Gal(b1-3)[Neu5Ac(b2-6)]GalNAc
Summary of the method: as §1

Gal(b1-4)Gal = molecular target: Gal(b1-4)Gal
Summary of the method: as §1

[19] = molecular target: Gal(b1-4)GlcNAc(b1-2)Man(a1-3)Man(b1-4)GlcNAc(b1-4)GlcNAc
Summary of the method: as §1

[20] = molecular target: Gal(b1-4)GlcNAc(b1-2)Man(a1-3)[Gal(b1-4)GlcNAc(b1-2)Man(a1-6)]Man(b1-4)GlcNAc(b1-4)GlcNAc
Summary of the method: as §1

[21] = molecular target: Gal(b1-4)GlcNAc(b1-2)[Gal(b1-4)GlcNAc(b1-4)]Man(a1-3)[GlcNAc(b1-4)][Gal(b1-4)GlcNAc(b1-2)[Gal(b1-4)GlcNAc(b1-6)]Man(a1-6)]Man(b1-4)GlcNAc(b1-4)GlcNAc
Summary of the method: as §1

[22] = molecular target: Gal(b1-4)GlcNAc(b1-3)Gal(b1-4)GlcNAc(b1-2)[Gal(b1-4)GlcNAc(b1-3)Gal(b1-4)GlcNAc(b1-6)]Man(a1-6)[Gal(b1-4)GlcNAc(b1-3)Gal(b1-4)GlcNAc(b1-2)Man(a1-3)]Man(b1-4)GlcNAc(b1-4)[Fuc(a1-6)]GlcNAc
Summary of the method: as §1

Gal3S6S(b1-4)GlcNAc6S = molecular target: Gal3S6S(b1-4)GlcNAc6S
Summary of the method: as §1

Gal6S(b1-3)GlcNAc = molecular target: Gal6S(b1-3)GlcNAc
Summary of the method: as §1

[23] = molecular target: GalNAc(a1-3)GalNAc(b1-3)Gal(a1-4)Gal(b1-4)Glc
Summary of the method: as §1

GalNAc(b1-3)GlcNAc = molecular target: GalNAc(b1-3)GlcNAc
Summary of the method: as §1

GalNAc(b1-4)GlcNAc = molecular target: GalNAc(b1-4)GlcNAc
Summary of the method: as §1

[24] = molecular target: GalNAc(b1-4)GlcNAc(b1-2)Man
Summary of the method: as §1

[25] = molecular target: GalNAc(b1-4)GlcNAc(b1-3)GalNAc(b1-4)GlcNAc
Summary of the method: as §1

GalNAc(b1-4)GlcNAc6S = molecular target: GalNAc(b1-4)GlcNAc6S
Summary of the method: as §1

GalNAc6S(b1-4)GlcNAc = molecular target: GalNAc6S(b1-4)GlcNAc
Summary of the method: as §1

[26] = molecular target: GlcNAc(b1-2)Man(a1-3)[GlcNAc(b1-4)][GlcNAc(b1-2)Man(a1-6)]Man(b1-4)GlcNAc(b1-4)[Fuc(a1-6)]GlcNAc
Summary of the method: as §1

[27] = molecular target: GlcNAc(b1-3)Gal(b1-4)GlcNAc(b1-3)Gal(b1-4)GlcNAc(b1-3)Gal(b1-4)GlcNAc(b1-2)Man(a1-3)[GlcNAc(b1-3)Gal(b1-4)GlcNAc(b1-3)Gal(b1-4)GlcNAc(b1-3)Gal(b1-4)GlcNAc(b1-2)Man(a1-6)]Man(b1-4)GlcNAc(b1-4)[Fuc(a1-6)]GlcNAc
Summary of the method: as §1

[28] = molecular target: GlcNAc(b1-3)Gal(b1-4)GlcNAc(b1-3)Gal(b1-4)GlcNAc(b1-3)GalNAc
Summary of the method: as §1

GlcNAc(b1-3)GalNAc = molecular target: GlcNAc(b1-3)GalNAc
Summary of the method: as §1

GlcNAc(b1-4)GlcNAc = molecular target: GlcNAc(b1-4)GlcNAc
Summary of the method: as §1

[29] = molecular target: GlcNAc6S(b1-3)Gal(b1-4)GlcNAc
Summary of the method: as §1

Kdn(a2-3)Gal(b1-4)Glc = molecular target: Kdn(a2-3)Gal(b1-4)Glc
Summary of the method: as §1

Kdn(a2-6)Gal(b1-4)GlcNAc = molecular target: Kdn(a2-6)Gal(b1-4)GlcNAc
Summary of the method: as §1

[30] = molecular target: Man(a1-2)Man(a1-6)[Man(a1-3)]Man(a1-6)[Man(a1-2)Man(a1-2)Man(a1-3)]Man
Summary of the method: as §1

Man(a1-6)Man = molecular target: Man(a1-6)Man
Summary of the method: as §1

[31] = molecular target: Neu5Ac(a2-3)Gal(b1-3)GalNAc6S
Summary of the method: as §1

[32] = molecular target: Neu5Ac(a2-3)Gal(b1-4)GlcNAc(b1-2)Man(a1-3)[GlcNAc(b1-4)][Neu5Ac(a2-3)Gal(b1-4)GlcNAc(b1-2)Man(a1-6)]Man(b1-4)GlcNAc(b1-4)GlcNAc
Summary of the method: as §1

[33] = molecular target: Neu5Ac(a2-6)Gal(b1-4)GlcNAc(b1-2)[Neu5Ac(a2-6)Gal(b1-4)GlcNAc(b1-6)]Man(a1-6)[Neu5Ac(a2-6)Gal(b1-4)GlcNAc(b1-2)Man(a1-3)][GlcNAc(b1-4)]Man(b1-4)GlcNAc(b1-4)GlcNAc
Summary of the method: as §1

[34] = molecular target: Neu5Ac(a2-6)Gal(b1-4)GlcNAc(b1-3)Gal(b1-4)GlcNAc(b1-3)Gal(b1-4)GlcNAc(b1-2)Man(a1-3)[Neu5Ac(a2-6)Gal(b1-4)GlcNAc(b1-3)Gal(b1-4)GlcNAc(b1-3)Gal(b1-4)GlcNAc(b1-2)Man(a1-6)]GalNAc
Summary of the method: as §1

[35] = molecular target: Neu5Ac(a2-6)Gal(b1-4)GlcNAc(b1-3)[Neu5Ac(a2-6)Gal(b1-4)GlcNAc(b1-6)]GalNAc
Summary of the method: as §1

[36] = molecular target: Neu5Ac(b2-6)Gal(b1-4)GlcNAc
Summary of the method: as §1

B1: rCNL (Clitocybe nebularis), B2ZRS9 (protein)
chain: SITPGTYNITNVAYTNRLIDLTGSNPAENTLIIGHHLNKTPSGYGNQQWTLVQLPHTTIYTMQAVNPQSYVRVRDDNLVDGAALVGSQQPTPVSIESAGNSGQFRIKIPNLGLALTLPSDANSTPIVLGEVDETSTNQLWAFESVSAV
glycan array binding signal (z-score) [1]: -0.116 | glycan array binding signal (z-score) [2]: -0.222 | glycan array binding signal (z-score) [3]: -0.215 | glycan array binding signal (z-score) [4]: 2.47 | glycan array binding signal (z-score) [5]: 3.08 | glycan array binding signal (z-score) [6]: 3.12 | glycan array binding signal (z-score) [7]: 4 | glycan array binding signal (z-score) [8]: 3.46 | glycan array binding signal (z-score) [9]: 3.25 | glycan array binding signal (z-score) [10]: -0.299 | glycan array binding signal (z-score) (Gal(a1-3)Gal): -0.297 | glycan array binding signal (z-score) [11]: -0.27 | glycan array binding signal (z-score) (Gal(a1-3)Gal(b1-4)GlcNAc): -0.098 | glycan array binding signal (z-score) [12]: -0.129 | glycan array binding signal (z-score) [13]: -0.187 | glycan array binding signal (z-score) (Gal(a1-4)Gal(b1-4)Glc): -0.261 | glycan array binding signal (z-score) [14]: -0.287 | glycan array binding signal (z-score) [15]: -0.21 | glycan array binding signal (z-score) [16]: -0.203 | glycan array binding signal (z-score) [17]: -0.215 | glycan array binding signal (z-score) (Gal(b1-3)GlcNAc6S): -0.226 | glycan array binding signal (z-score) [18]: -0.305 | glycan array binding signal (z-score) (Gal(b1-4)Gal): -0.215 | glycan array binding signal (z-score) [19]: -0.275 | glycan array binding signal (z-score) [20]: -0.13 | glycan array binding signal (z-score) [21]: -0.041 | glycan array binding signal (z-score) [22]: -0.147 | glycan array binding signal (z-score) (Gal3S6S(b1-4)GlcNAc6S): -0.283 | glycan array binding signal (z-score) (Gal6S(b1-3)GlcNAc): -0.224 | glycan array binding signal (z-score) [23]: -0.001 | glycan array binding signal (z-score) (GalNAc(b1-3)GlcNAc): 4.24 | glycan array binding signal (z-score) (GalNAc(b1-4)GlcNAc): 6.23 | glycan array binding signal (z-score) [24]: 6.09 | glycan array binding signal (z-score) [25]: 7.74 | glycan array binding signal (z-score) (GalNAc(b1-4)GlcNAc6S): 4.96 | glycan array binding signal (z-score) (GalNAc6S(b1-4)GlcNAc): 7.28 | glycan array binding signal (z-score) [26]: -0.228 | glycan array binding signal (z-score) [27]: -0.217 | glycan array binding signal (z-score) [28]: -0.218 | glycan array binding signal (z-score) (GlcNAc(b1-3)GalNAc): -0.286 | glycan array binding signal (z-score) (GlcNAc(b1-4)GlcNAc): -0.304 | glycan array binding signal (z-score) [29]: -0.273 | glycan array binding signal (z-score) (Kdn(a2-3)Gal(b1-4)Glc): -0.301 | glycan array binding signal (z-score) (Kdn(a2-6)Gal(b1-4)GlcNAc): -0.285 | glycan array binding signal (z-score) [30]: -0.296 | glycan array binding signal (z-score) (Man(a1-6)Man): -0.294 | glycan array binding signal (z-score) [31]: -0.232 | glycan array binding signal (z-score) [32]: -0.226 | glycan array binding signal (z-score) [33]: -0.222 | glycan array binding signal (z-score) [34]: -0.13 | glycan array binding signal (z-score) [35]: -0.221 | glycan array binding signal (z-score) [36]: -0.31
